Assay results: the supplement of paper PMC6555819

What was measured:
Assay in all cases: PBM binding z-score (relative to random genomic background probes); higher = stronger binding; sequences stand for … in GC…GCGATTGACAGCGTAGAATGAAGG
[1] = system: FXR:RXRa (NR concentration 270 nM, RXRa partner concentration 90 nM)
Outline: (§1)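 On custom Agilent 4×180K arrays, double-stranded probes with 34-nt variable regions carried direct-repeat seeds, single-nucleotide variants, half-site ablations or random human genomic background. Ligand-free nuclear receptor dimers were applied for 1 h, and binding was read with antibodies against each partner (one per run). Binding z-scores come from regression-normalized fluorescence, with the random background probes as reference.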

[2] = system: LXRa:RXRa (NR concentration 270 nM, RXRa partner concentration 90 nM)
Outline: as §1

[3] = system: LXRa homodimer (NR concentration 270 nM)
Outline: as §1

[4] = system: LXRb:RXRa (NR concentration 270 nM, RXRa partner concentration 90 nM)
Outline: as §1

[5] = system: LXRb homodimer (NR concentration 270 nM)
Outline: as §1

[6] = system: PPARa:RXRa (NR concentration 270 nM, RXRa partner concentration 90 nM)
Outline: as §1

[7] = system: PPARg:RXRa (NR concentration 180 nM, RXRa partner concentration 90 nM)
Outline: as §1

[8] = system: PPARg:RXRa 270nM:90nM, anti-RXR (NR concentration 270 nM, RXRa partner concentration 90 nM)
Outline: as §1

[9] = system: PPARg:RXRa 30nM:10nM, anti-RXR (NR concentration 30 nM, RXRa partner concentration 10 nM)
Outline: as §1

[10] = system: PPARg:RXRa 90nM:30nM, anti-RXR (NR concentration 90 nM, RXRa partner concentration 30 nM)
Outline: as §1

[11] = system: PPARg:RXRa DBDmut IVT, anti-RXR (DBD mutation: RXRa K156A/R161A, NR concentration 270 nM, RXRa partner concentration 90 nM)
Outline: as §1

[12] = system: PPARg:RXRa IVT, anti-PPARg (NR concentration 270 nM, RXRa partner concentration 90 nM)
Outline: as §1

[13] = system: PPARg DBDmut:RXRa IVT, anti-PPARg (DBD mutation: PPARg1 K132A/R137A, NR concentration 270 nM, RXRa partner concentration 90 nM)
Outline: as §1

[14] = system: PPARg DBDmut IVT, anti-PPARg (DBD mutation: PPARg1 K132A/R137A, NR concentration 270 nM)
Outline: as §1

[15] = system: PPARg homodimer (NR concentration 180 nM)
Outline: as §1

[16] = system: PXR:RXRa (NR concentration 270 nM, RXRa partner concentration 90 nM)
Outline: as §1

[17] = system: PXR homodimer (NR concentration 270 nM)
Outline: as §1

[18] = system: RARa:RXR (NR concentration 270 nM, RXRa partner concentration 90 nM)
Outline: as §1

[19] = system: RARa homodimer (NR concentration 270 nM)
Outline: as §1

[20] = system: RARb:RXRa (NR concentration 270 nM, RXRa partner concentration 90 nM)
Outline: as §1

Row | Sequence | PBM binding z-score [1] | PBM binding z-score [2] | PBM binding z-score [3] | PBM binding z-score [4] | PBM binding z-score [5] | PBM binding z-score [6] | PBM binding z-score [7] | PBM binding z-score [8] | PBM binding z-score [9] | PBM binding z-score [10] | PBM binding z-score [11] | PBM binding z-score [12] | PBM binding z-score [13] | PBM binding z-score [14] | PBM binding z-score [15] | PBM binding z-score [16] | PBM binding z-score [17] | PBM binding z-score [18] | PBM binding z-score [19] | PBM binding z-score [20]
1 | CCTACAGGGTCAGCTAGGCCAGAGTAGGGACGGC | 4.39 | 2.61 | -0.714 | 1.7 | -0.84 | 4.2 | 2.56 | 2.7 | 0.464 | 1.31 | 0.563 | 1.44 | -0.42 | -1.17 | 1.25 | 1.92 | -0.627 | 2.68 | -0.295 | 4.03
2 | ACTGGTTGGTCAGCTGAGGTCACACACAATTCGG | 3.86 | 3.31 | 2.58 | 3.6 | 0.876 | 3.6 | 1.53 | 2.1 | 0.448 | 1.43 | 0.671 | 2.22 | 1.22 | 0.402 | 3.12 | 5.37 | 2.47 | 4.61 | 1.92 | 3.73
3 | GTACCAAGGTGAATAGGTTGTTGATGAGTAGGCG | 0.414 | 0.445 | 0.0313 | 0.384 | -0.172 | 1.27 | 0.802 | 0.714 | -0.0689 | 0.204 | 1.75 | 2.2 | 0.246 | 0.502 | 0.999 | 0.105 | 0.241 | 0.634 | 1.32 | 1.36
4 | CCTCGGAGGACAACAGGAGGTGAGAGCTGCCAGA | -0.0702 | -0.357 | -0.536 | -0.619 | -0.875 | -0.108 | 0.133 | -0.73 | -0.83 | -0.93 | 0.262 | 0.245 | -1.46 | -1.64 | -0.411 | -0.513 | -0.0477 | -0.183 | -0.132 | 1.13
5 | TCAGACAGGTGAAGCTAACTCAGGTACGCAGTCG | 0.462 | 0.31 | -0.268 | 0.231 | -0.92 | 0.744 | 0.519 | 1.5 | 3.44 | 2.75 | 2.31 | 0.713 | 0.0407 | -0.303 | 0.616 | 0.0875 | 0.111 | 0.285 | 0.225 | 0.749
6 | TTACCAAGGTGAGTTGAGGTCGTTGATCCAACTC | 1.28 | 2.03 | -0.25 | 1.39 | -0.831 | 2.06 | 0.352 | 0.682 | 0.292 | 0.637 | 0.767 | 1.95 | -0.517 | -0.489 | 0.402 | 4.83 | 0.689 | 2.24 | -0.309 | 1.54
7 | CCGACCGGGGCAAGGTTACCATAACGCACAGCCA | 0.591 | 1.02 | -0.0287 | 0.604 | -0.88 | 1.3 | 1.3 | 1.18 | -0.0517 | 0.495 | 0.434 | 0.22 | -0.24 | -0.801 | 0.684 | 0.376 | -0.0438 | 1.28 | 0.236 | 1.97
8 | GCTGACGGGTCAAAGGTTATAGCATGAATAGAAT | 7.43 | 5.45 | 0.433 | 5.53 | -0.231 | 6.99 | 9.41 | 8.11 | 7.21 | 8.55 | 1.23 | 4.56 | 0.893 | 0.679 | 3.42 | 5.8 | 0.288 | 8.03 | 0.75 | 4.63
9 | CCGAGTAGGTTATGGGGCATTGAGGCAACGGTGA | 0.345 | 0.579 | -0.265 | 0.437 | -0.0283 | 2.09 | 3.48 | 4.63 | 2.18 | 4.57 | 3.23 | 3.52 | -0.234 | 0.034 | 1.19 | -0.0257 | 0.241 | 0.37 | 0.756 | 0.976
10 | CCGACTGGGGCATAAGGTTACCATGAGCCAGCCC | 0.192 | 1.36 | -0.247 | 0.153 | -1.3 | 1.9 | 2.48 | 3.24 | 1.36 | 2.8 | 2.64 | 3.31 | -0.794 | -1.56 | 0.331 | 0.16 | -0.667 | 1.16 | 0.564 | 1.55
11 | CGTCAAAGTGCAAGGTAACGTAACAGAAAGCAGC | 0.00612 | 0.219 | -0.312 | 0.159 | -0.589 | 0.731 | 0.773 | 0.593 | -0.0711 | 0.326 | 0.0283 | 0.682 | -0.0131 | -0.0811 | 0.153 | 0.149 | -0.225 | 0.344 | -0.0833 | 2.05
12 | ATCTCTAAGTAAAGATAGTTCAGTGAATGCAAAT | 0.825 | 1.03 | 0.571 | 0.658 | 0.588 | 0.429 | 0.449 | 0.18 | 0.359 | 0.14 | 0.013 | -0.072 | 0.975 | 1.08 | 1.3 | 0.808 | 0.715 | 1.08 | 1.41 | 0.426
13 | CGTCAAAGTTCAAGGTGACGTAACAGAAAGCAGC | 6.62 | 5.96 | 2.8 | 3.49 | 0.846 | 4.92 | 4.71 | 5.65 | 2.12 | 4.45 | 0.983 | 2.9 | 0.379 | 0.562 | 2.88 | 4.44 | 2.3 | 3.88 | 1.52 | 5.21
